This is an account of results in PubChem BioAssay (EPA / NIEHS).

Molecules are shown by their SMILES. Active and inactive are the calls of the source. How the source made its calls: active means hit-call score of the fitted dose curve at least 0.9, where 1 is the maximum; inactive means score below 0.9.

Read-out in assay [1]: Urokinase-type plasminogen activator receptor (uPAR), PLAUR (gene 5329)
Nature of the assay: BSK_BE3C_uPAR: BioMAP Diversity Plus: BE3C Assay for Urokinase-type plasminogen activator receptor (uPAR) Biomarker Activity (AID 2283039).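 On outcome: uPAR protein level measured by ELISA on the cells; cells exposed to compound for one day before measurement.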 The following applies: primary human bronchial epithelial cells; actives raise or lower the signal. In a few lines: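 ELISA readout of uPAR on human lung primary bronchial epithelial cells, 24 h post-dosing. Bidirectional curve fit relative to DMSO vehicle baseline; gain or loss of signal both scored.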

Read-out in assay [2]: Interleukin-6 (IL6), IL6 (gene 3569)
Nature of the assay: BSK_CASM3C_IL6: BioMAP Diversity Plus: CASM3C Assay for Interleukin-6 (IL6) Biomarker Activity for (AID 2283040). The following applies: primary human coronary artery smooth muscle cells; actives raise or lower the signal.

Read-out in assay [3]: Tissue plasminogen activator (tPA), PLAT (gene 5327)
Put plainly: BSK_BE3C_tPA: BioMAP Diversity Plus: BE3C Assay for Tissue plasminogen activator (tPA) Biomarker Activity (AID 2283041).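 On outcome: tPA level quantified by ELISA one day after compound addition.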 As to conditions: primary human bronchial epithelial cells; actives raise or lower the signal. The method, boiled down: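 ELISA read-out of tPA on human primary bronchial epithelial cells, 24 h post-dosing; bidirectional fit vs DMSO negative control/baseline.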

Read-out in assay [4]: Interleukin-8 (IL8), CXCL8 (gene 3576)
Put plainly: BSK_CASM3C_IL8: BioMAP Diversity Plus: CASM3C Assay for Interleukin-8 (IL8) Biomarker Activity (AID 2283042).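 Further: IL-8 protein level quantified by ELISA.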 The following applies: primary human coronary artery smooth muscle cells; actives raise or lower the signal.

Read-out in assay [5]: Human Leukocyte Antigen - DR isotype (HLADR), HLA-DRA (gene 3122)
Put plainly: BSK_CASM3C_HLADR: BioMAP Diversity Plus: CASM3C Assay for Human Leukocyte Antigen - DR isotype (HLADR) Biomarker Activity (AID 2283043).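 Further: cell-surface HLA-DR protein level quantified by ELISA.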 The following applies: primary human coronary artery smooth muscle cells; actives raise or lower the signal.

Read-out in assay [6]: Macrophage colony-stimulating factor (MCSF), CSF1 (gene 1435)
Put plainly: BSK_CASM3C_MCSF: BioMAP Diversity Plus: CASM3C Assay for Macrophage colony-stimulating factor (MCSF) Biomarker Activity (AID 2283044).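 Further: M-CSF protein amount quantified by ELISA after 24 h exposure.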 The following applies: primary human coronary artery smooth muscle cells; actives raise or lower the signal.

Read-out in assay [7]: Low-density lipoprotein receptor (LDLR), LDLR (gene 3949)
Put plainly: BSK_CASM3C_LDLR: BioMAP Diversity Plus: CASM3C Assay for Low-density lipoprotein receptor (LDLR) Biomarker Activity (AID 2283045).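 Further: LDLR protein level on the cell surface quantified by ELISA.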 As to conditions: primary human coronary artery smooth muscle cells; actives raise or lower the signal.

Read-out in assay [8]: Monocyte Chemoattractant Protein-1 (MCP1), CCL2 (gene 6347)
Nature of the assay: BSK_CASM3C_MCP1: BioMAP Diversity Plus: CASM3C Assay for Monocyte Chemoattractant Protein-1 (MCP1) Biomarker Activity (AID 2283046).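 Further: MCP-1 level quantified by ELISA 24 h after dosing.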 The following applies: primary human coronary artery smooth muscle cells; actives raise or lower the signal.

A short description of assay [9]: BSK_CASM3C_Proliferation: Cell Proliferation Assessment in the BioMAP Diversity Plus: CASM3C Assay (AID 2283047).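 Further: sulforhodamine B total protein stain as relative cell number at 560 nm; sub-confluent cells exposed 48 h before staining; fitted both ways against DMSO so gain or loss of cell number.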 As to conditions: primary human coronary artery smooth muscle cells.
Read-out in assay [10]: Monokine induced gamma interferon (MIG), CXCL9 (gene 4283)
Nature of the assay: BSK_CASM3C_MIG: BioMAP Diversity Plus: CASM3C Assay for Monokine induced gamma interferon (MIG) Biomarker Activity (AID 2283048).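 Further: MIG protein level measured by ELISA.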 The following applies: primary human coronary artery smooth muscle cells; actives raise or lower the signal.

Read-out in assay [11]: serum amyloid A (SAA), SAA1 (gene 6288)
Nature of the assay: BSK_CASM3C_SAA: BioMAP Diversity Plus: CASM3C Assay for serum amyloid A (SAA) Biomarker Activity (AID 2283049).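 Further: SAA protein level quantified by ELISA.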 As to conditions: primary human coronary artery smooth muscle cells; actives raise or lower the signal.

The nature of assay [12]: BSK_CASM3C_SRB: Viability Assessment in the BioMAP Diversity Plus: CASM3C Assay (AID 2283050).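 Further: cells exposed to compound for 24 h.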 The following applies: primary human coronary artery smooth muscle cells.
Read-out in assay [13]: Thrombomodulin, THBD (gene 7056)
Nature of the assay: BSK_CASM3C_Thrombomodulin: BioMAP Diversity Plus: CASM3C Assay for Thrombomodulin Biomarker Activity (AID 2283051).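 Further: thrombomodulin protein level measured by ELISA 24 h after dosing.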 The following applies: primary human coronary artery smooth muscle cells; actives raise or lower the signal.

Read-out in assay [14]: Tissue Factor, F3 (gene 2152)
Put plainly: BSK_CASM3C_TissueFactor: BioMAP Diversity Plus: CASM3C Assay for Tissue Factor Biomarker Activity (AID 2283052).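 Further: cell surface tissue factor protein level read by ELISA.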 The following applies: primary human coronary artery smooth muscle cells; actives raise or lower the signal.

Read-out in assay [15]: Interferon-gamma inducible Protein 10 (IP10), CXCL10 (gene 3627)
Nature of the assay: BSK_hDFCGF_IP10: BioMAP Diversity Plus: hDFCGF Assay for Interferon-gamma inducible Protein 10 (IP10) Biomarker Activity (AID 2283053). The following applies: primary human foreskin fibroblasts; actives raise or lower the signal. In a few lines: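 ELISA read-out of IP-10 (CXCL10) from primary human skin fibroblasts, 24 h after compound addition. Gain or loss of signal versus DMSO baseline, bidirectional curve fitting.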

Read-out in assay [16]: Urokinase-type plasminogen activator receptor (uPAR), PLAUR (gene 5329)
Nature of the assay: BSK_CASM3C_uPAR: BioMAP Diversity Plus: CASM3C Assay for Urokinase-type plasminogen activator receptor (uPAR) Biomarker Activity (AID 2283054).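 Further: cell-surface uPAR protein level quantified by ELISA.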 As to conditions: primary human coronary artery smooth muscle cells; actives raise or lower the signal.

Read-out in assay [17]: Vascular cell adhesion molecule 1 (VCAM1), VCAM1 (gene 7412)
Put plainly: BSK_CASM3C_VCAM1: BioMAP Diversity Plus: CASM3C Assay for Vascular cell adhesion molecule 1 (VCAM1) Biomarker Activity (AID 2283055).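 Further: VCAM-1 protein level quantified by ELISA on the cells.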 The following applies: primary human coronary artery smooth muscle cells; actives raise or lower the signal.

Read-out in assay [18]: Epidermal growth factor receptor (EGFR), EGFR (gene 1956)
Put plainly: BSK_hDFCGF_EGFR: BioMAP Diversity Plus: hDFCGF Assay for Epidermal growth factor receptor (EGFR) Biomarker Activity (AID 2283057). As to conditions: primary human foreskin fibroblasts; actives raise or lower the signal. The method, boiled down:
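ELISA readout of EGFR on human dermal fibroblasts (primary foreskin cells), 24 h post-dosing; bidirectional curve fit vs DMSO baseline, gain or loss of signal scored.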

Read-out in assay [19]: Interleukin-8 (IL8), CXCL8 (gene 3576)
Nature of the assay: BSK_hDFCGF_IL8: BioMAP Diversity Plus: hDFCGF Assay for Interleukin-8 (IL8) Biomarker Activity (AID 2283058). As to conditions: primary human foreskin fibroblasts; actives raise or lower the signal. The method, boiled down:
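Primary human foreskin fibroblasts (hDFCGF system) dosed with chemical; IL-8 measured by ELISA 24 hours later. Bidirectional curve fitting relative to DMSO baseline; cytotoxicity tracked in parallel cultures by SRB total protein staining.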

Read-out in assay [20]: Collagen III, COL3A1 (gene 1281)
Nature of the assay: BSK_hDFCGF_CollagenIII: BioMAP Diversity Plus: hDFCGF Assay for Collagen III Biomarker Activity (AID 2283056). As to conditions: primary human foreskin fibroblasts; actives raise or lower the signal. The method, boiled down:
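Human foreskin fibroblast primary cultures sampled 24 h after dosing; Collagen III quantified by ELISA. Signal fitted bidirectionally against DMSO baseline.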

`COP(=S)(OC)SCn1nnc2ccccc2c1=O`: the outcome in [1], in [2], in assay [3], in assay [4], in assay [5] and in assay [6] was inactive. In addition, the result in assay [7], in assay [8], in [9], in assay [10], in assay [11] and in [12] was inactive. Moreover, the outcome in assay [13], in assay [14], in assay [15], in [16], in assay [17] and in assay [18] was inactive. In addition, the result in assay [19] was inactive.
As to `OC(c1ccc(Cl)cc1)(c1ccc(Cl)cc1)C(Cl)(Cl)Cl`, the result in [1], in assay [2], in assay [5], in assay [7], in assay [14] and in assay [18] was inactive. In addition, the AC50 in assay [3] was 13.1 µM (active); in [4] it was 33.4 µM (active); in [6], 36.2 µM (active); in assay [8] it was 35.2 µM (active); in [9], 30.4 µM (active); in assay [10] it was 31.3 µM (active). Besides, the AC50 in [11] was 32.2 µM (active); in assay [12] it was 35.2 µM (active); in assay [13], 33.1 µM (active); in [15] it was 9.87 µM (active); in assay [16] it was 32.9 µM (active); in [17], 27.2 µM (active). Also, the half-maximal activity concentration (AC50) in assay [20] is 10.3 µM (active); in assay [19] it was 11 µM (active).
`CCCCOCN(C(=O)CCl)c1c(CC)cccc1CC`: the AC50 in assay [1] is 32.2 µM (active); in [2] it was 4.92 µM (active); in assay [3], 36.9 µM (active); in [4], 5.08 µM (active); in assay [5], 26.1 µM (active); in assay [6], 28.8 µM (active). In addition, the AC50 in assay [8] is 33.2 µM (active); in [9] it was 27.4 µM (active); in assay [12], 31.4 µM (active); in assay [13] it was 5.46 µM (active); in [15] it was 24.6 µM (active); in assay [16], 29.3 µM (active). The AC50 in assay [17] was 24.2 µM (active); in assay [20], 12.2 µM (active); in assay [18], 33.3 µM (active); in [19], 31.4 µM (active). Besides, the outcome in assay [7], in assay [10], in [11] and in assay [14] was inactive.
As to `C=C(C)CN(CC)c1c([N+](=O)[O-])cc(C(F)(F)F)cc1[N+](=O)[O-]`, the result in assay [1], in assay [2], in [3], in assay [4], in [5] and in assay [6] was inactive. Further, the result in assay [7], in assay [8], in assay [9], in [10], in assay [11] and in assay [12] was inactive. The result in assay [13], in assay [14], in [16], in assay [17], in [20] and in [18] was inactive. Also, the result in assay [19] was inactive. In [15], the AC50 is 20 µM (active).
Take `O=C1C2CC=CCC2C(=O)N1SC(Cl)(Cl)Cl` (stereo unspecified): the result in assay [1], in [7] and in assay [14] was inactive. Moreover, the AC50 is 30.9 µM (active) in [2]; 11.4 µM (active) in [3]; 31.7 µM (active) in assay [4]; 13.4 µM (active) in assay [5]; 28.9 µM (active) in [6]; 31.7 µM (active) in assay [8]. Further, the AC50 was 7.03 µM (active) in assay [9]; 34.9 µM (active) in assay [10]; 35 µM (active) in assay [11]; 29.5 µM (active) in assay [12]; 4.74 µM (active) in assay [13]; 6.95 µM (active) in assay [15]. Besides, the AC50 in assay [16] is 32.2 µM (active); in assay [17], 22.5 µM (active); in assay [18] it was 5.78 µM (active); in assay [19], 12.1 µM (active).
For `CS(=O)(=O)c1cc(C(F)(F)F)ccc1C(=O)c1cnoc1C1CC1`, the result in assay [1], in assay [2], in assay [3], in assay [4], in assay [5] and in [6] was inactive. For the same molecule, the outcome in [7], in assay [8], in assay [9], in assay [10], in assay [11] and in assay [12] was inactive. The result in assay [13], in [14], in assay [15], in assay [16], in assay [17] and in assay [18] was inactive. Further, the outcome in assay [19] was inactive.
As to `CC1(C)CCC(=Cc2ccc(Cl)cc2)C1(O)Cn1cncn1` (stereo unspecified), the outcome in assay [1], in assay [2], in [3], in assay [4], in [5] and in assay [6] was inactive. Also, the outcome in assay [7], in [8], in [9], in assay [10], in [11] and in assay [12] was inactive. For the same molecule, the outcome in assay [13], in assay [14], in assay [15], in assay [16], in assay [17] and in assay [18] was inactive. The result in [19] was inactive.

For orientation: AC50 means the concentration at which the activity in the assay is half-maximal.
